# From PubChem BioAssay AID431 (Sanford-Burnham Center for Chemical Genomics, 2006)
# Hit rate of the full screen: of about 63,000 compounds, about 1,100 (1.7%) were called active. The list comes from a sample in which actives are over-represented; it also holds similar structures and randomly drawn compounds. Potency and affinity values are given separately. A number with no mark means an inactive call.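 How the source made its calls: active means compounds whose percent cytotoxicity in the single-dose primary screen, scaled between solvent and toxic-drug controls, exceeds 50; inactive means the rest.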
# Assay: cytotoxicity in KRAS-transformed pancreatic duct cells, primary screen, cell-based, fluorescence, HTS (AID 431);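 further: 0% = DMSO solvent wells and 100% = doxorubicin-treated wells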
# Settings: HPDE-C7K KRASV12 cells, Alamar Blue viability, 48 h; at 10 µM; stronger effect = higher value
row,Structure (SMILES),cytotoxicity
1,COc1cc(C2c3c(n[nH]c3C)C(=O)N2c2ccc(C)cc2)ccc1O (stereo unspecified),58% (active)
2,COc1ccc(-c2nnc(-c3cccs3)o2)cc1OC,7.2%
3,CCOC(=O)c1ccccc1NC(=O)CN1CCC(n2nnc3cc(F)ccc32)CC1,15.3%
4,COc1ccc(Br)cc1C(=O)Nc1cccc(NC(=O)c2ccco2)c1,0.2%
5,CCNc1sc(C(=O)c2cccs2)c(N)c1C#N,-11.8%
6,C=CCn1cnc2c(c1=O)c1nc3ccccc3nc1n2-c1ccccc1,-1.9%
7,Cn1c(Sc2nc3ccccc3n2C)nc2ccccc21,21.7%
8,OC(Cn1cncn1)c1ccc(Cl)cc1Cl (stereo unspecified),1.1%
9,Cc1cccc(C)c1OCC(=O)Nc1cccc(NC(=O)c2ccco2)c1,2.8%
10,CCCCN(CC)S(=O)(=O)c1ccc(C(=O)Nc2nnc(COC)o2)cc1,3.4%
11,CC(=O)C1=C(C)NC(SCC(=O)c2ccc(Cl)cc2Cl)=C(C#N)C1c1ccco1 (stereo unspecified),40.7%
12,O=C(c1cccs1)N1CCC(c2nc3c(nnn3Cc3ccccc3)c(=O)[nH]2)CC1,-36%
13,COc1cccc(C(O)c2cnc(C(C)C)n2C)c1OC (stereo unspecified),10.6%
14,CN(CC(=O)Nc1ccc(C#N)cc1)Cc1ccc(Cl)cc1,2.8%
15,CCOC(=O)N1CCN(Cc2nc(-c3ccccc3)no2)CC1,11.5%
16,Cc1n[nH]c(C)c1C(=O)CC1(O)C(=O)N(CCc2ccccc2)c2ccc(Cl)cc21 (stereo unspecified),16.8%
17,COc1cccc(C(=O)Nc2ccc(NC(=O)C(C)(C)C)cn2)c1,19.5%
18,COCCCn1c(SCC(=O)N2CCCCC2C)nnc1-c1ccco1 (stereo unspecified),-0.2%
19,CC(CN1CCOCC1)OC(=O)c1ccc2c(c1)OCCO2 (stereo unspecified),9.2%
20,Cc1cc(O)c(-c2n[nH]c3c2C(c2cccc(O)c2)N(Cc2cccnc2)C3=O)cc1Cl (stereo unspecified),9.3%
21,COc1ccc(CSc2nnc(N)s2)cc1F,49.9%
22,O=C(Nc1cccc(-c2nnc(-c3ccccc3)o2)c1)c1ccco1,3.5%

row,Structure (SMILES),cytotoxicity
1,CN1CCN(CCCNC(=O)c2cc3c(-c4ccc(Cl)cc4)nn(C)c3s2)CC1,3.3%
2,COC(=O)CN(c1ccc(F)cc1)S(=O)(=O)c1ccccc1,-5.6%
3,COc1cccc(Oc2cn[nH]c2-c2ccc(O)cc2O)c1,43.9%
4,O=C1CCCc2c1[nH]c1ccccc21,-0.9%
5,COc1ccc(CCNc2ncnc3[nH]ncc23)cc1OC,-5.5%
6,O=C(CCCC(=O)N(CC(=O)NC1CCCC1)Cc1ccc(F)cc1)Nc1ccccn1,14.7%
7,Cc1ccc(C(=O)Nc2ncc(Cc3ccc(F)cc3)s2)o1,61.5% (active)
8,CCC(C(=O)c1ccc(O)cc1)c1ccccc1 (stereo unspecified),18.5%
9,CC(NS(=O)(=O)c1ccc(F)cc1)C(c1cccs1)N1CCN(C)CC1 (stereo unspecified),-12.3%
10,OCCN(Cc1ccccc1)Cc1ccccc1F,-13.3%
11,Cc1ccc(Cl)cc1NC(=O)CC(O)(C(F)(F)F)C(F)(F)F,57.3% (active)
12,O=C(CCOc1ccccc1)OCC(=O)c1cc2ccccc2o1,-20.1%
13,COc1cc(S(=O)(=O)N2CCN(c3ccccc3F)CC2)ccc1Cl,24%
14,Oc1ccc(Br)cc1-c1cc(-c2ccccc2F)[nH]n1,18%
15,COc1ccc(CCNC(=O)CCS(=O)(=O)c2cccc3nsnc23)cc1OC,-2.7%
16,O=C(CSc1nc2cc(Cl)ccc2s1)N1CCN(C(=O)c2ccco2)CC1,5.8%
17,COC(=O)c1[nH]c2ccccc2c1NC(=O)CN1CCN(c2cccc(Cl)c2)CC1,7.8%
18,Cc1ccc(Cl)cc1N1CCN(Cc2nc3c(c(=O)[nH]c(=O)n3C)n2Cc2ccccc2F)CC1,117% (active)
19,CC1CCN(S(=O)(=O)c2ccc(NC(=O)c3cccs3)cc2)CC1,15.7%
20,Cc1cc(OCCOCCN(C)CCO)cc(C)c1Cl,16.8%
21,COc1ccc(-c2nnc(SCC(=O)N3CCCCC3)o2)cc1OC,-0.7%
22,Cc1ccc(S(=O)(=O)NC(=NCC(=O)O)c2ccccc2)cc1,5.9%

row,Structure (SMILES),cytotoxicity
1,Cc1cccc(N(C)S(=O)(=O)c2cccc3nsnc23)c1,14.4%
2,CCOc1ccc(C(=O)NCc2cccnc2)cc1,0.5%
3,Cc1cc(N2CCN(C(c3ccccc3)c3ccc(Cl)cc3)CC2)n2ncnc2n1 (stereo unspecified),8.1%
4,CC1Cn2c(nnc2-c2cccc(N)c2)S1 (stereo unspecified),-6.4%
5,COc1ccccc1C(c1nnnn1Cc1ccccc1)N1CCN(c2nc3ccccc3s2)CC1 (stereo unspecified),-13%
6,COc1cccc(OCCn2c(C)c(/C=N/n3cnnc3)c3ccccc32)c1,85.9% (active)
7,Cc1cccc(N(CC(=O)NCc2ccccc2)C(=O)Cn2nnc(-c3ccc(C)o3)n2)c1,-14.9%
8,CCCCNC(=O)c1c(N)n(/N=C/c2cccnc2)c2nc3ccccc3nc12,12.3%
9,CCCSC1=N/C(=C\C=C\c2ccco2)C(=O)S1,51.9% (active)
10,CCOC(=O)c1ccc2nc(NC(=O)C(C)C)sc2c1,6.2%
11,CCn1c2ccccc2c2nnc(SCC(=O)NC(CC(C)C)C(=O)OC)nc21 (stereo unspecified),2.3%
12,COc1ccccc1-c1cc(C(F)(F)F)nc(S(=O)(=O)CCCC(=O)Nc2cc(C)on2)n1,27.3%
13,CCc1c(C)sc(NC(=O)c2cccs2)c1C(=O)OC(C)C,51.6% (active)
14,COc1ccc(-c2nnnn2-c2ccccc2OC)cc1,36.6%
15,C[C@]12CC[C@@H]3c4ccc(OC(=O)c5ccccc5)cc4CC[C@H]3[C@@H]1CC[C@@H]2O,54.4% (active)
16,O=C(Nc1ccc(C(=O)Oc2ccccc2)c(O)c1)c1ccco1,-1.3%
17,CC(C)C(=O)Nc1c2c(nc3ccccc13)N(C)CC2,-4%
18,CCOc1ccc(-c2nc(N)nc(C)c2-c2ccc(OC)c(OC)c2)c(O)c1,9.6%
19,c1cncc(Nc2nc(-c3cccnc3)cs2)c1,15%
20,COC(=O)C(C)NS(=O)(=O)c1ccc(NC(C)=O)cc1 (stereo unspecified),-26.3%
21,Cc1nnc(C)n1/N=C/C=C/c1ccccc1,-40%
22,CCc1c(C)nc2ncnn2c1NCCc1ccc(OC)cc1,64.2% (active)
